Source: PubChem BioAssay (Broad Institute)
LGR2 antag – inhibitors of bursicon-induced LGR2 CRE-luciferase signal, primary screen, cell-based, HEK293, CRE-luciferase reporter, bursicon stimulation; bursicon-stimulated, 4 h; inhibition, % at 9.99 µM; 380,000 compounds, 0.35% hits;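 active = drop in luminescence signal, shown as inhibition above about 50% in the replicate tests, limit read from the data, passing the limit was not always enough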;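 also: agonist challenge used bursicon conditioned medium at about half maximal strength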
GSIS activator – GLuc luminescence reporter in INS-1E cells, primary screen for activators of glucose-dependent secretion of insulin; INS-1E GLuc reporter insulin secretion, 2-3 h; activation, % at 16.6 µM; 370,000 compounds, 0.61% hits; AID 743287, 2014;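 active = lowest replicate activation of at least 40%, so every replicate reaches that level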;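 also: 0% = median of neutral control wells and 100% = median of IBMX positive control wells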
EWS-Fli inh – EWS/Fli-driven NR0B1 reporter inhibitors, primary screen, A673 cells, NR0B1 luciferase, luminescence, MLPCN library; AID 651661, 2012; 350,000 compounds, 0.67% hits; inhibition, % at 12.6 µM; viability-normalised;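 active = mean inhibition of at least 50% after viability correction, with every replicate also passing that limit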;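 also: firefly luciferase signal divided by Alamar Blue viability fluorescence both relative to DMSO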
RAD54 inh – inhibitors of human RAD54 branch migration, primary screen, biochemical, fluorescence, single point; DNA repair and recombination protein RAD54-like (Homo sapiens), Q92698; RAD54 Holliday junction branch migration, FAM/BHQ fluorescence; inhibition, % at 10.4 µM; 360,000 compounds, 0.14% hits; AID 602329, 2012;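 active = mean normalized replicate activity at least 40 and at least half of replicates scoring 40 or more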;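 also: 0% = median of neutral control wells and 100% = median of positive control wells; inhibitors cause a drop in the FAM fluorescence signal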
Target sequence (Q92698 whole entry, looked up): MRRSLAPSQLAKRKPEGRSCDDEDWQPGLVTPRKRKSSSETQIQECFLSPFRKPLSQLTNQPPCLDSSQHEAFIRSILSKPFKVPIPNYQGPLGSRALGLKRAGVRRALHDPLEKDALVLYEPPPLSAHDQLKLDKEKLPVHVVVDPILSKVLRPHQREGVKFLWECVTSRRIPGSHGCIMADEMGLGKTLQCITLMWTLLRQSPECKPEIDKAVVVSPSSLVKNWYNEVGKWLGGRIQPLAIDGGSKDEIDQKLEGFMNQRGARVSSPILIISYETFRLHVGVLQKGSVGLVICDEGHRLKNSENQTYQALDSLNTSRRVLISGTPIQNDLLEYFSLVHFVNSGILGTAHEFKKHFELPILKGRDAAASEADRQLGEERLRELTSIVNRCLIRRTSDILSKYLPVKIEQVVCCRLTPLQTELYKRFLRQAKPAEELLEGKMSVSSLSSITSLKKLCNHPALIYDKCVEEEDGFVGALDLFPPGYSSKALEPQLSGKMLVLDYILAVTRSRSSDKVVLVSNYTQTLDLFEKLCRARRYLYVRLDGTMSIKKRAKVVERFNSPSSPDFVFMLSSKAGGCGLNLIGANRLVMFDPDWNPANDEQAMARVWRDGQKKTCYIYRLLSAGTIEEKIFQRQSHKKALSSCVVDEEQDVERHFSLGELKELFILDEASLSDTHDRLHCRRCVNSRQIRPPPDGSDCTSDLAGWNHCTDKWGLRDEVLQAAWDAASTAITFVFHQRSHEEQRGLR
RAD52 inh – RAD52 DNA annealing inhibitors, primary screen, biochemical, FRET, single point, set 2; DNA repair protein RAD52 homolog (Homo sapiens), P43351; recombinant RAD52 DNA annealing, FRET fluorescence; inhibition, % at 18.7 µM; 360,000 compounds, 0.46% hits; AID 651710, 2012;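 active = every replicate showing at least 50% inhibition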
F508del corr – F508del CFTR correction, initial screen, CFBE line, single point. CFBE cells, YFP halide quenching; stimulated with forskolin plus potentiator P3; % fluorescence drop versus neutral controls. activity (quench increase), % at 7.58 µM. 350,000 compounds, 0.36% hits. AID 720511, 2013;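 active = mean added fluorescence quench of at least 8% versus neutral control, with both replicates also reaching 8%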;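 also: cells transiently co-express mutant CFTR-F508del with the halide-sensitive YFP; corrector assay measuring rescue of mutant channel to the surface after 24 h compound exposure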
The depositor's hits bear a star; i = inactive; ? = inconclusive; . = not tested or not shown; ! = not confirmed by another sample. Sampled rows, rich in hits. Any-hit rate of the full collection: about 1.8%.

SMILES	LGR2 antag	GSIS activator	EWS-Fli inh	RAD54 inh	RAD52 inh	F508del corr
Cc1c(C)n(Cc2ccccc2)c2ccc(C(=O)NCCN3CCOCC3)cc12	-2.1	0.4	-6.3	-11.4	15.8	-0.4
Cc1nc2sccn2c(=O)c1S(=O)(=O)NCC1CCN(Cc2ccc(Cl)cc2)CC1	-6.2	-15.4	9.5	-1.2	-16.5	-1.6
Cc1ccccc1-c1ccc([C@H]2[C@H]3CN(S(=O)(=O)Cc4ccccc4)CCCCN3[C@H]2CO)cc1	3.7	-6.8	20.3	-11.9	35.4	-4.6
COc1cc(OC)c(C(=O)Nc2ccc3ccccc3c2)cc1OC	.	.	.	5.0	.	.
COc1ccc(-c2ccc(SCC(=O)NC3CCCC3)nn2)cc1OC	-47.1	80.3*	.	-4.5	-13.3	6.9
C=CCn1c(SCC(=O)c2c(N)n(C)c(=O)n(C)c2=O)nc2sc(C)c(C)c2c1=O	.	309.1*	.	-0.9	.	.
CCCCOc1ccc(C2=NNC(=O)CC2)cc1	-18.2	45.5*	-8.7	.	-8.0	.
COCCNC(=O)Cn1ccc2cc(S(=O)(=O)N3CCCCC3)ccc21	-1.2	12.7	6.0	-5.5	-18.0	-0.7
C=CCn1c(=NC(=O)c2cc(Cl)sc2Cl)sc2cc(S(N)(=O)=O)ccc21	10.5	43.7*	.	5.8	.	.
CCCc1nc(SCC(=O)N2CCC(Cc3ccccc3)CC2)c2c(=O)n(C)c(=O)n(C)c2n1	16.6*	53.7	3.8	-3.4	-14.1	-0.9
CC(C)(C)OC(=O)NCCCCCNC(=O)c1nc[nH]c1C(=O)NCCCCCNC(=O)OC(C)(C)C	101.6*	-8.4	29.3	0.3	-4.2	0.4
O=C(Nc1ccc(C(F)(F)F)cc1)N1C[C@@H]2N[C@H](C1)C2c1ccc(-c2ccccc2)cc1 (some centres undefined)	18.1	754.7*!	-9.2	.	79.0*!	-9.8
CC(C)[C@H](N)c1cn([C@@H](CO)C(=O)N2CCNCC2)nn1	15.4	-4.3	-10.6	0.0	-15.7	-1.7
CC(C)COC(=O)N(C)C[C@H]1OCc2cn(nn2)CCCC(=O)N([C@@H](C)CO)C[C@@H]1C	-1.4	-7.8	-5.7	-6.5	2.1	-0.3
COc1ccc(-c2coc3c(C(=O)Nc4cc(OC)c(OC)c(OC)c4)cccc23)c(C)c1	57.9*	8.2	19.9	-4.4	-7.9	1.3
C/C=C/c1ccc2c(c1)O[C@H](CN(C)Cc1ccccc1F)[C@@H](C)CN([C@H](C)CO)S2(=O)=O	-4.3	-31.9	25.4	-0.9	9.1	-2.6
COc1ccc(S(=O)(=O)N2CCN(C(=O)COc3ccc4c(C)cc(=O)oc4c3)CC2)cc1	.	.	.	-18.5	.	.
CCCn1c(=N)c(C(=O)NC2CCCC2)cc2c(=O)n3cccc(C)c3nc21	.	.	.	8.8	.	.
O=C1CC(Cc2ccccc2)C(=O)N1c1ccccn1 (centres undefined)	.	.	14.3	.	-10.9	-0.8
COC(=O)c1sccc1NC(=O)c1cccs1	-12.1	10.7	21.0	-0.2	-5.4	-2.4
O=C(C[C@@H]1CC[C@H]2[C@@H](COC[C@@H](O)CN2S(=O)(=O)c2cccc(Cl)c2)O1)Nc1ccccc1	-1.2	-12.4	-5.0	1.2	-4.2	1.0
COc1ccc(NC(=O)N(C)C[C@@H]2Oc3c(NC(=O)C4CCCCC4)cccc3C(=O)N([C@@H](C)CO)C[C@H]2C)cc1	-5.9	9.1	-5.0	-1.6	-3.8	0.7
O=C(Nc1ccccc1)C1=C(c2ccccc2)S(=O)(=O)CCS1(=O)=O	100.4*	-2.7	40.5	.	-4.1	-3.4
COc1ccc(C#Cc2ccc3c(c2)[C@@H]2[C@@H](CCN2C(=O)c2ccncc2)[C@@H](CO)N3)cc1	-25.4	-0.7	0.5	-10.6	.	1.8
COc1ccc(C(=O)c2ccccc2)cc1	-24.2	-6.3	-18.5	.	-7.9	-1.3
SMILES	LGR2 antag	GSIS activator	EWS-Fli inh	RAD54 inh	RAD52 inh	F508del corr
COc1ccccc1NS(=O)(=O)c1ccc(N/N=C(\C)C(C)C)c([N+](=O)[O-])c1	19.9	-20.5	.	.	.	.
COc1ccc(CC(=O)c2ccc(OC)c(OC)c2)cc1	-28.8	71.4*	-11.0	.	-0.7	.
COc1cc(C(F)(F)F)c(C(=O)NCc2cccc(Cl)c2)cn1	-13.2	48.3*	-4.0	-3.4	-2.8	-0.2
CCCCCN(C(=O)CCc1cn(CCCCC)c2ccccc12)c1ccc(Oc2cccnc2)cc1	3.4	-15.5	15.2	.	-32.0	-1.4
COc1cccc(-c2nnn(CC(=O)O)n2)c1	-0.1	75.9*	.	.	.	.
O=C(c1cccs1)N(Cc1ccccn1)Cc1ccco1	-15.6	73.1*	.	1.1	.	.
Cc1ccc(SCc2cc(=O)[nH]c(/N=C(\N)Nc3cccc4ccccc34)n2)cc1	5.6	21.5	9.5	.	-16.2	-4.5
C[C@H](CO)N1C[C@H](C)[C@@H](CN(C)C(=O)NC2CCCCC2)Oc2cc(C#Cc3ccc(F)cc3)ccc2S1(=O)=O	41.9	-10.0	5.5	3.7	-11.9	8.5*
O=C1C=C(c2c(O)ccc3ccccc23)c2ccccc2C1=O	95.0*	40.8*	56.6*	.	-4.9	-2.6
Cc1ccc(S(=O)(=O)N[C@H]2CC[C@@H](CCn3cc(C4CCCCC4)nn3)O[C@H]2CO)cc1	13.9	6.4	0.9	2.5	10.0	1.7
COc1ccccc1-c1sc2ccccc2c1-c1ccc(OCCN2CCCCC2)cc1	.	.	.	5.8	.	.
COc1ccc(C(=O)c2ccc(OC)cc2OC)cc1	-12.7	-4.5	49.0	-1.6	-3.2	?
O=C(N/N=C\c1c(O)ccc2ccccc12)c1ccc(O)cc1	16.0	4.1	-12.6	-2.8	-19.4	-6.6
Cc1cc(Br)cc(Cl)c1OC(=O)c1ccncc1	13.7	94.4*	-6.1	3.0	-5.9	1.1
C[C@H]1CN([C@@H](C)CO)S(=O)(=O)c2ccc(-c3ccccc3)cc2O[C@H]1CN(C)C(=O)Cc1ccccc1	-9.5	-30.0	-15.5	-0.9	12.8	.
O=[N+]([O-])c1cc(S(=O)(=O)NC2=NCCCCC2)ccc1NCC1CCCCC1	6.5	1.0	13.0	.	-11.2	-0.5
COc1ccc(C#Cc2ccc3c(c2)[C@H]2[C@H](CCN2Cc2ccncc2)[C@@H](CO)N3)cc1	2.4	10.6	.	.	63.1*	1.5
COc1ccccc1C(c1nnnn1Cc1ccccc1)N1CCC(C(N)=O)CC1 (centres undefined)	.	8.8	.	8.0	.	.
O=C1c2cccc3c([N+](=O)[O-])ccc(c23)C(=O)N1Cc1cccnc1	103.2*	6.7	38.4	.	-331.4	32.8*
CCCCNC(=O)C1(C)CCN1Cc1ccc(C(=O)OCC)cc1 (centres undefined)	-22.7	11.7	9.8	0.1	-7.6	1.6
